Screening data (PubChem)
ATXN2 expr inh: Primary qHTS for Inhibitors of ATXN expression; Potency, µM (series often up to 57 µM), inactives show top-dose activity change, negative = inhibition, actives largely listed as inhibitors; AID 1745845, 2022; 360,000 compounds, 0.72% hits; HEK-293 ATXN2-luciferase reporter, luminescence, 24 h; further: on the % scale 0 is the no-effect control and ±100 the full control effect; nearly all actives have a fitted effect of over 55% in size
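qHTS (up to 57 uM final) was run with 24 h compound exposure of reporter cells at 37 °C. Each well was multiplexed: SteadyGlo luminescence measured ATXN2-luciferase expression after a fluorogenic Gly-Phe-AFC viability readout (25 uM final).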
S2 tox: Viability Counterscreen for Primary qHTS for Inhibitors of ATXN expression | S2 cells (HEK-293 line with an ATXN2-luciferase reporter) viability, CellTiter-Fluor protease fluorescence, 24 h | Potency, µM (doses to about 56.7 µM), usual class: cytotoxic | 400,000 compounds, 0.49% hits | AID 651635, 2014; further: nearly all actives have a fitted effect of over 40% in size
HT1080 IDH1KD tx: qHTS for induction of synthetic lethality in tumor cells producing 2HG: qHTS for the HT-1080-IDH1KD cell line; AID 686971, 2013; HT-1080 IDH1 knockdown viability, ATP luminescence, 48 h; 360,000 compounds, 2% hits; Potency, µM (titrated, usually from 46.1 µM), for the others: at the highest dose activity, negative = toxicity, most hits filed as cytotoxic;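 further: 0% = DMSO wells and -100% = cell-free medium wells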
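% activity derives from luminescence (CellTiter-Glo), normalised to DMSO and no-cell wells. HT-1080-IDH1KD cells, 750/well, had 48 h compound exposure at 37 °C.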
KB-V1 MDR tox: qHTS assay for MDR1-selective chemotherapeutics: Primary screen using the drug-selected MDR subline cells KB-V1. KB-V1 MDR cells viability, CellTiter-Glo, 72 h. Potency, µM (top dose mostly 46.1 µM), hits mostly cytotoxic. 400,000 compounds, 3.4% hits; further: on the % scale 0 is the no-effect control and ±100 the full control effect; nearly all actives have a fitted effect of over 60% in size
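qHTS viability screen in drug-selected KB-V1 MDR cells: 72 h compound treatment at 37 degrees C, ATP luminescence end point.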
KB-3-1 tox: qHTS assay for MDR1-selective chemotherapeutics: Primary screen using the parental adenocarcinoma cell KB-3-1. KB-3-1 viability, CellTiter-Glo ATP luminescence, 72 h. Potency, µM (doses to about 46.1 µM), actives largely listed as cytotoxic. 400,000 compounds, 1.4% hits; further: on the % scale 0 is the no-effect control and ±100 the full control effect; nearly all actives have a fitted effect of over 60% in size
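Cells are dispensed, compounds pinned in, plates held at 37 °C for 72 h, then CellTiter-Glo is added and luminescence read after 10 minutes. Cell line: parental KB-3-1 in phenol-red-free DMEM, 10% FBS.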
HT1080-NT tox: qHTS for induction of synthetic lethality in tumor cells producing 2HG: qHTS for the HT-1080-NT fibrosarcoma cell line | 360,000 compounds, 1.6% hits | Potency, µM (titrated, usually from 46.1 µM), inactives show top-dose activity, negative = less viability, most hits filed as cytotoxic | AID 686970, 2013 | HT-1080-NT fibrosarcoma viability, CellTiter-Glo ATP luminescence, 48 h;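 further: NT is the 2HG producing partner of a matched IDH1 knockdown line; 0% = DMSO-treated cells and -100% = media-only wells without cells; nearly all actives have a fitted effect of over 55% in size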
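Compounds were tested in concentration-response format on HT-1080-NT cells for 48 hours at 37 degrees C. Cell viability came from CellTiter-Glo luminescence; curves were classified by r2, response magnitude and activity.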
* marks the source's active call; other numbers are inactive results; i = inactive; ? = inconclusive; . = no result shown; [ ] = remark or other dose. An excerpt weighted towards active compounds, which were near 6.2% of everything screened. The call rests on the fitted dose curve; in most records, active means well fitted curve in the direction sought with a large enough effect; inconclusive means small, poorly fitted or top-dose-only effect, or another doubt; inactive means no such curve, though single readings can be large; an effect the other way counts as inactive or inconclusive. Potency means the concentration at half of the fitted maximal effect.

SMILES	ATXN2 expr inh	S2 tox	HT1080 IDH1KD tx	KB-V1 MDR tox	KB-3-1 tox	HT1080-NT tox
COc1ccc(-c2noc(C3CCCN(S(=O)(=O)c4cccc(Cl)c4C)C3)n2)cc1OC (centres undefined)	-3%	i	11%	18µM*	i	4%
CCC12CN3CC(C)(CN(C1)C3c1c(C)n(C)c3ccccc13)C2=O (centres undefined)	1%	i	.	i	i	.
CCOc1ccc(NC(=O)CN2C(=O)NC(C)(c3ccc(OC(F)F)cc3)C2=O)cc1 (centres undefined)	7%	?	18µM*	i	?	?
CCN(CC)C(=O)CSc1nnc(SC(C)C(=O)NC2CC2)s1 (centres undefined)	-3%	i	17%	26µM*	i	-3%
CC(=O)Nc1ccc(-c2ccnc3c2CC(C)(C(=O)Nc2ccccc2)O3)cc1 (centres undefined)	-20%	i	?	?	i	?
COc1cccc(CNC(=O)CN(c2ccc(C(C)C)cc2)S(=O)(=O)c2c(C)n[nH]c2C)c1	?	?	.	i	i	.
CC(C)C[C@H]1CNC(=S)N1C[C@H]1CCCN1C[C@H](Cc1ccc(O)cc1)N1C[C@H](Cc2ccc(O)cc2)N(CCc2ccccc2)C1=S	?	.	21µM*	i	?	21µM*
COc1ccc(Cl)cc1NC(=O)CNc1ccccc1CN(C)C1CCCCC1	.	i	16µM*	?	i	?
CS(=O)(=O)c1ccc2nc(NC(=O)Nc3ccc(Cl)c(Cl)c3)sc2c1	-19%	?	-4%	i	i	?
Oc1ccccc1C=NCc1ccccc1	12%	i	.	.	.	.
Nc1ccc(CC(N)c2csc(Nc3nncc4ccccc34)n2)cc1 (centres undefined)	-24%	i	-25%	23µM*	?	?
Cc1ccc(C)c(Nc2nn3c(=O)c4ccc(C(=O)NCCC5=CCCCC5)cc4nc3s2)c1	14%	i	.	i	i	.
CCOC(=O)c1c(C)[nH]c(C(=O)COC(=O)COc2ccc(OC)cc2)c1C	-12%	i	2%	18µM*	i	-6%
Cc1ccc(NS(=O)(=O)c2cc3c(cc2C)OCC(=O)N3)cc1C	.	.	.	?	i	.
CCCCCCN1C[C@@H](n2cc(C3CC3)nn2)[C@H](O)C[C@@H]1c1ccc(OC)cc1	?	20µM*	-6%	?	i	-11%
Cc1oc(-c2cccc(NC(=O)C3CCCN(C)C3)c2)nc1CNC(=O)c1coc2c1C(=O)CCC2 (centres undefined)	.	i	.	.	.	.
Cc1ccc(N(CC(=O)NCCSc2nc3ccccc3s2)S(=O)(=O)c2ccccc2)c(C)c1	-19%	?	-20%	8.2µM*	?	-7%
COc1ccccc1CCNC(=O)C(C)n1nc(C)c2c(C)n(-c3ccccc3)nc2c1=O (centres undefined)	-30%	i	-10%	i	i	-5%
CC1(O)CC(c2ccc(Cl)cc2)=NN1C(=O)c1ccc([N+](=O)[O-])cc1 (centres undefined)	?	i	16µM*	?	?	10µM*
CCC1=NN(C(=O)c2ccc(C)cc2)C(O)(c2ccc(Br)cc2)C1 (centres undefined)	-6%	i	-26%	21µM*	i	-19%
CCOC(=O)c1ccc(NC(=O)CCc2nc(-c3cccc(C)c3)no2)cc1	-10%	i	-21%	21µM*	?	-13%
Cc1ccccc1N=C1SC(CC(=O)Nc2ccc3ccccc3c2)C(=O)N1Cc1ccccn1 (centres undefined)	?	?	-3%	21µM*	?	?
COc1ccc(Nc2ccc(S(=O)(=O)N3CCCCCC3)cc2[N+](=O)[O-])cc1	-25%	i	-16%	2.9µM*	?	-14%
Cc1ccc(-n2nnnc2SCC(=O)Nc2sccc2C#N)cc1	3%	i	-10%	18µM*	i	-6%
CCCSc1nc2sc3c(c2c(=O)n1-c1ccccc1)CCC(C)C3 (centres undefined)	10%	i	.	i	i	.
SMILES	ATXN2 expr inh	S2 tox	HT1080 IDH1KD tx	KB-V1 MDR tox	KB-3-1 tox	HT1080-NT tox
Cc1cccc(N(Cc2ccccc2)C(=O)CSC(C)C(=O)Nc2cc(C)on2)c1 (centres undefined)	109%	i	-26%	15µM*	?	1%
COc1ccc(-c2nnnn2-c2ccccc2OC)cc1	-13%	i	?	13µM*	?	?
CCSc1nnc(SCC(=O)c2c(N)n(C)c(=O)n(C)c2=O)s1	-26%	?	-6%	i	i	8%
Cc1cccc(C)c1OCC(O)CN(Cc1ccccc1O)C1CCCCC1 (centres undefined)	-30%	i	?	?	?	9.2µM*
O=C(NN=C1CCCC1)c1n[nH]c2c1CCC2	43%	i	3.7µM*	?	?	2.6µM*
Cc1cccnc1C(NC(=O)C1CCN(CCOc2ccc(F)cc2)CC1)c1ccc(F)cc1 (centres undefined)	-25%	i	?	?	i	?
Nc1ccc(/C=C/c2ccnc3ccccc23)cc1[N+](=O)[O-]	.	.	.	i	i	.
Cc1ccc(C)c(N2CCN(S(=O)(=O)c3cc4c(cc3Cl)NC(=O)CO4)CC2)c1	-7%	i	1%	i	?	11%
Cc1ccc(-n2c(C)nnc2SCC(=O)N2CCc3ccccc3C2)cc1C	-10%	i	0%	9.2µM*	i	14%
Cc1cccn2c(=O)c3cc(C(=O)NCCc4ccccc4)c(=N)n(Cc4ccco4)c3nc12	?	i	5.2µM*	?	i	6.5µM*
O=C1NNC(c2ccccc2)=N/C1=C\c1ccco1	-17%	i	-8%	i	i	-1%
Cc1ccccc1CN1C(=O)C(O)(c2c[nH]c3ccccc23)c2cc(Cl)ccc21 (centres undefined)	-24%	i	.	i	i	.
COc1ccc(NC(=O)C(=O)N/N=C\c2ccc(CNC(=O)C(=O)Nc3ccc(C)c(C)c3)o2)c(OC)c1	-13%	?	3%	?	13µM*	-5%
CC(=O)Nc1ccc(-c2ccnc3c2CC(C(=O)Nc2cccc(N(C)C)c2)O3)cc1 (centres undefined)	-9%	?	12µM*	i	i	?
Cc1ccc(S(=O)(=O)NCc2ccccc2)cc1C(=O)N1CC(C)CC(C)C1 (centres undefined)	-2%	i	1%	13µM*	i	8%
